Screens deposited in PubChem BioAssay by National Center for Advancing Translational Sciences (NCATS).
Only some compounds are listed: those with a hit (about 8% of all), similar ones and a draw of the others.
HT1080 IDH1KD tx: qHTS for induction of synthetic lethality in tumor cells producing 2HG: qHTS for the HT-1080-IDH1KD cell line | 2% of 360,000 active | HT-1080 IDH1 knockdown viability, ATP luminescence, 48 h | Potency, µM (doses to about 46.1 µM), most hits filed as cytotoxic
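Assay cells: HT-1080 with IDH1 knockdown, 750 per well, RPMI/5% FBS. Exposure: 48 h at 37 °C following 2 h pre-incubation. Read: CellTiter-Glo luminescence; fitted concentration-response, curve class assigned.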
HT1080NT lethal: qHTS for induction of synthetic lethality in tumor cells producing 2HG: qHTS for the HT-1080-NT fibrosarcoma cell line; HT-1080-NT fibrosarcoma viability, CellTiter-Glo ATP luminescence, 48 h; Potency, µM (series often up to 46.1 µM), usual class: cytotoxic; 1.6% of 360,000 active; AID 686970, 2013;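 also: NT is the 2HG producing partner of a matched IDH1 knockdown line; nearly all actives have a fitted effect of over 55% in size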
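750 cells/well, RPMI + 5% FBS; 2 h settle, compound pin-transfer, 48 h at 37 degrees C. CellTiter-Glo 10 min RT, luminescence. Normalized to DMSO and media-only wells.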
MCF10A rereplic: A quantitative high throughput screen for small molecules that induce DNA re-replication in MCF 10a normal breast cells. MCF 10A DNA re-replication, Hoechst nuclear intensity, 48 h. 2.9% of 350,000 active. AID 624296, 2012. Potency, µM (titrated, usually from 46.1 µM), usual class: activators; also: nearly all actives have a fitted effect of over 50% in size
SW480 rerep: A quantitative high throughput screen for small molecules that induce DNA re-replication in SW480 colon adenocarcinoma cells | SW480 DNA re-replication, Hoechst DNA content imaging, 48 h | Potency, µM (doses to about 46.1 µM), most hits filed as activators | 1.8% of 340,000 active | AID 624297, 2012; also: nearly all actives have a fitted effect of over 55% in size
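DNA re-replication was detected as more nuclei of elevated Hoechst intensity after 48 hr exposure to compound (23 nL pinned per well of 250 cells).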
KB-3-1 cytotox: qHTS assay for MDR1-selective chemotherapeutics: Primary screen using the parental adenocarcinoma cell KB-3-1 | 1.4% of 400,000 active | Potency, µM (series often up to 46.1 µM), most hits filed as cytotoxic | KB-3-1 viability, CellTiter-Glo ATP luminescence, 72 h; also: nearly all actives have a fitted effect of over 60% in size
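72 h, 37 °C compound treatment of KB-3-1 parental cells; CellTiter-Glo added, 10 min, luminescence read. Data corrected against DMSO-only plates and normalized before curve fitting.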
KB-V1 cytotox: qHTS assay for MDR1-selective chemotherapeutics: Primary screen using the drug-selected MDR subline cells KB-V1; KB-V1 MDR cells viability, CellTiter-Glo, 72 h; Potency, µM (highest dose often 46.1 µM), usual class: cytotoxic; 3.4% of 400,000 active; AID 1347076, 2019; also: nearly all actives have a fitted effect of over 60% in size
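KB-V1, DMEM (no phenol red) + 10% FBS; cpd pin-transferred, titration series; 72 h, 37 degrees C; CellTiter-Glo, luminescence. Data normalized, curve-fit.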
Of the large screens only hits and unclear results are named; the others gave an inactive call. Calls follow the shape of the dose curve; as a rule, active = well fitted curve in the direction sought with a large enough effect; inconclusive = small, poorly fitted or top-dose-only effect, or another doubt; inactive = no such curve, though single readings can be large; an effect the other way counts as inactive or inconclusive.

COc1ccccc1NC(=O)C1CCCCN1S(=O)(=O)c1ccc(F)cc1 (stereo unspecified)	KB-V1 cytotox 5.2µM
CC(=O)NC(=S)Nc1ccc(S(=O)(=O)N(C)Cc2ccccc2)cc1	HT1080 IDH1KD tx inconclusive, MCF10A rereplic inconclusive, KB-V1 cytotox inconclusive
CCOC(=O)Cc1csc(NC(=O)/C=C/c2ccccc2Cl)n1	HT1080NT lethal inconclusive
CCCCOC(=O)C1=C(N)N2C(=O)C(C)SC2=C(C(=O)OCC)C1c1ccc(O)c(OC)c1 (stereo unspecified)	MCF10A rereplic inconclusive, SW480 rerep inconclusive
CCOC(=O)C(NC(C)=O)(Nc1ccc(S(=O)(=O)Nc2ncccn2)cc1)C(F)(F)F (stereo unspecified)	none
COc1cc(-c2cc(-c3ccc(N)cc3)[nH]c(=O)c2C#N)cc(OC)c1OC	SW480 rerep inconclusive
Cc1ccc(CNC(=O)c2ccc(CSCc3cccc(C)c3)o2)cc1	none (no result: HT1080 IDH1KD tx, HT1080NT lethal, MCF10A rereplic, SW480 rerep)
COc1ccc(C2=Nn3c(nnc3-c3ccccc3Cl)SC2)cc1OCC1CC1	MCF10A rereplic inconclusive, SW480 rerep 16µM, KB-3-1 cytotox 2.9µM, KB-V1 cytotox inconclusive (no result: HT1080 IDH1KD tx, HT1080NT lethal)
COc1cccc(C(=O)N2CCCc3ccccc32)c1	KB-V1 cytotox inconclusive
O=C(CCl)Nc1cccc(S(=O)(=O)NC2=NCCC2)c1	HT1080 IDH1KD tx 16µM, HT1080NT lethal 18µM, MCF10A rereplic inconclusive, SW480 rerep inconclusive, KB-3-1 cytotox 18µM
CCCCCCOc1ccc(/C=C/C(=O)Nc2sc3c(c2C(=O)OC)CCC3)cc1OC	KB-V1 cytotox inconclusive (no result: HT1080 IDH1KD tx, HT1080NT lethal, MCF10A rereplic, SW480 rerep)
O=C(N/N=C/c1ccccc1Cl)C1CC1	none
CCNC(=O)c1c(NC(C)=O)sc2c1CCCC2	none
COc1ccc(CCn2c(N)c(C#N)c3nc4ccccc4nc32)cc1OC	MCF10A rereplic inconclusive, SW480 rerep inconclusive, KB-V1 cytotox inconclusive
Cc1ccc2cc(CN(c3ccccc3C)S(=O)(=O)c3ccccc3)c(=O)[nH]c2c1	MCF10A rereplic inconclusive, SW480 rerep 20.6µM, KB-3-1 cytotox inconclusive, KB-V1 cytotox inconclusive
COc1ccc(C(=O)C[n+]2cc(Br)cc3ccccc32)cc1	none (no result: HT1080 IDH1KD tx, HT1080NT lethal, MCF10A rereplic, SW480 rerep)
CCN(Cc1ccc(OC)c(F)c1)C(=O)c1cc2ccccc2o1	MCF10A rereplic inconclusive, SW480 rerep inconclusive
COc1cc(C=C2CN(C)C(=O)C2=O)ccc1O	none (no result: MCF10A rereplic, SW480 rerep)
OC(COC(c1ccc(Cl)cc1)c1ccc(Cl)cc1)CN1CCN(c2ccccn2)CC1 (stereo unspecified)	HT1080 IDH1KD tx inconclusive, HT1080NT lethal inconclusive, MCF10A rereplic inconclusive, SW480 rerep inconclusive, KB-3-1 cytotox 18µM, KB-V1 cytotox inconclusive
CC(Oc1ccccc1)C(=O)NNC(=O)c1ccccn1 (stereo unspecified)	HT1080 IDH1KD tx inconclusive, SW480 rerep inconclusive, KB-3-1 cytotox inconclusive, KB-V1 cytotox 4.6µM
O=C(N/N=C/c1cc(Cl)cc([N+](=O)[O-])c1O)c1ccc2c(c1)OCO2	MCF10A rereplic inconclusive, SW480 rerep 18µM, KB-3-1 cytotox inconclusive
Cc1ccc(NC2=C/C(=N\S(=O)(=O)c3cccs3)c3ccccc3C2=O)c(C)c1	HT1080 IDH1KD tx 6.5µM, HT1080NT lethal 7.3µM, MCF10A rereplic 6.5µM, SW480 rerep 6.5µM, KB-3-1 cytotox 6.5µM, KB-V1 cytotox 5.2µM
COc1ccc(S(=O)(=O)NC(CC(=O)NCCc2ccc(OC)c(OC)c2)c2ccco2)cc1 (stereo unspecified)	none
CCN(CC)c1ccc(S(=O)(=O)N2CCOCC2)cc1NC(=O)CSc1nnc(N)s1	SW480 rerep inconclusive
CSCCC(=O)Nc1ccc(C(C)=O)cc1	none
OCC1(Cc2ccccc2)CCCN(Cc2c[nH]c3ccccc23)C1 (stereo unspecified)	none
COc1ccccc1NC(c1cccnc1)c1ccc2cccnc2c1O (stereo unspecified)	HT1080 IDH1KD tx inconclusive, MCF10A rereplic inconclusive, SW480 rerep inconclusive, KB-V1 cytotox inconclusive
O=C(NCc1ccccc1F)C1CCCN1C(=O)NC1CCCCC1 (stereo unspecified)	KB-V1 cytotox 21µM
CC(=O)NC1=NC(=O)/C(=C/c2cn(C(C)=O)nc2-c2ccccc2)S1	MCF10A rereplic inconclusive, SW480 rerep inconclusive, KB-V1 cytotox inconclusive
NC(=O)c1ccc(NC(=O)COC(=O)/C=C/c2cccs2)cc1	HT1080 IDH1KD tx inconclusive
O=C(c1ccccc1C(=O)N1CCN(c2ccc(F)cc2)CC1)N1CCN(c2ccc(F)cc2)CC1	KB-V1 cytotox 9.2µM
COc1ccc(OC)c(/C=C/c2cc3ccccc3c[n+]2C)c1	KB-3-1 cytotox inconclusive (no result: HT1080 IDH1KD tx, HT1080NT lethal, MCF10A rereplic, SW480 rerep)
C=CCN(c1ccccc1OC)S(=O)(=O)c1cccc(C(=O)OCC(=O)c2c(N)n(C)c(=O)n(C)c2=O)c1	KB-3-1 cytotox inconclusive, KB-V1 cytotox 8.2µM
O=C(c1cc2sccc2n1Cc1ccccc1)N1CCc2ccccc21	HT1080 IDH1KD tx inconclusive, KB-V1 cytotox 10.3µM
CC(=O)COc1ccc2c3c(c(=O)oc2c1)CCCC3	KB-V1 cytotox 11.6µM
O=C(Nc1ccc(C(F)(F)F)cc1)C1CCCN(S(=O)(=O)c2cccc3cccnc23)C1 (stereo unspecified)	none (no result: HT1080 IDH1KD tx, HT1080NT lethal, MCF10A rereplic, SW480 rerep)
CCCCn1c2c(cc(C(=O)OC)c1=O)C(=O)CCC2	none
Oc1ccc(CCNc2ncnc3ccc(Cl)cc23)cc1	HT1080 IDH1KD tx inconclusive, MCF10A rereplic 8.2µM, KB-V1 cytotox inconclusive
CSc1ncc(Cl)c(C(=O)Nc2c(C(=O)Nc3cccc(C)c3)oc3ccccc23)n1	none (no result: HT1080 IDH1KD tx, HT1080NT lethal, MCF10A rereplic, SW480 rerep)
Cc1ccc(S(=O)(=O)N(C)CC(=O)N(CC(C)C)C2CCS(=O)(=O)C2)cc1 (stereo unspecified)	SW480 rerep 4.1µM
O=C(NCc1ccc(F)cc1)c1ccc(CS(=O)Cc2ccccc2Cl)o1 (stereo unspecified)	KB-3-1 cytotox inconclusive, KB-V1 cytotox inconclusive
Cc1cc(C)c(S(=O)(=O)N2CCN(C(=O)CCOc3ccccc3C)CC2)c(C)c1	KB-3-1 cytotox inconclusive, KB-V1 cytotox 5.2µM
CC(NCc1ccc(OCc2ccc(Cl)cc2)cc1)C(O)c1ccccc1 (stereo unspecified)	HT1080 IDH1KD tx 18.4µM, HT1080NT lethal 23.1µM, MCF10A rereplic 18.4µM, SW480 rerep inconclusive, KB-3-1 cytotox inconclusive, KB-V1 cytotox inconclusive
CNC(=S)N/N=C/c1cn(Cc2c(F)cccc2Cl)c2ccccc12	KB-3-1 cytotox inconclusive, KB-V1 cytotox inconclusive
CCOc1ccccc1OCCCC(=O)Nc1nc2ccccc2[nH]1	none
COc1ccc(-c2cc(C(=O)N3CCN(c4ccccn4)CC3)c3ccccc3n2)cc1	HT1080 IDH1KD tx inconclusive, HT1080NT lethal inconclusive, MCF10A rereplic inconclusive, SW480 rerep 21µM
